# Laboratory results reported in PubChem BioAssay (NCATS).
# A number with no mark means an inactive call. Records with an inconclusive call do not appear. Where a call stands in place of a potency, no number is given. Activity calls are given as the source filed them. The call rests on the fitted dose curve; in most records, active means well fitted inhibition curve with a large enough effect; inconclusive means small, poorly fitted or top-dose-only effect; inactive means flat fitted curve, though single readings scatter.
# Target: Phospholipid hydroperoxide glutathione peroxidase GPX4 (Homo sapiens) (UniProt P36969)
# Sequence (P36969 whole entry, looked up): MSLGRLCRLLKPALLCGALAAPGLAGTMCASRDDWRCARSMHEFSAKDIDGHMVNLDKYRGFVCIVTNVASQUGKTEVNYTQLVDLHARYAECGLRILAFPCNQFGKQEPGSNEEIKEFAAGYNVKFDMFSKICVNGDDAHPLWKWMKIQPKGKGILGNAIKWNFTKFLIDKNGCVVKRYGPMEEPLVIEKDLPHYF
# Experiment: Primary qHTS Assay for Inhibitors of Recombinant Selenoprotein Glutathione Peroxidase 4 (GPX4) (AID 1845192); further: nearly all actives have a fitted effect of over 65% in size
# Settings: recombinant GPX4, GR-coupled NADPH fluorescence, 15 min; series mostly up to 50 µM; activity change, negative = inhibition: at the top concentration
# Method in brief: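 NADPH consumption followed by fluorescence at 340/450 nm, t=0 and after 15 min at room temperature. Reaction started with cumene hydroperoxide (0.5 mM final) after 30 min compound–GPX4 preincubation; final 200 nM GPX4, 100 nM GR, 1 mM GSH, 0.5 mM NADPH.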
Structure (SMILES),Potency,"activity change, negative = inhibition",outcome
NCC(CC(=O)O)c1ccc(Cl)cc1 (stereo not given),inactive,–,–
CC(C)=CCOc1c2occc2cc2ccc(=O)oc12,–,-13.5%,–
c1ccc2c(c1)OCC(C1=NCCN1)O2 (stereo not given),–,-10%,–
CCC1(C2=NCCN2)Cc2ccccc2O1 (stereo not given),–,-2.82%,–
C[C@@H]1O[C@@H](O[C@H]2C[C@@H](O)[C@]3(CO)[C@H]4[C@H](O)C[C@]5(C)[C@@H](C6=CC(=O)OC6)CC[C@]5(O)[C@@H]4CC[C@]3(O)C2)[C@H](O)[C@H](O)[C@H]1O,inactive,–,–
Cc1ccc(S(=O)(=O)N[C@@H](CCCCN)C(=O)CCl)cc1,–,–,inactive
CCCN1CCC[C@@H]2Cc3nc(N)ncc3C[C@H]21,–,–,inactive

# Target: Luciferin 4-monooxygenase (Photinus pyralis) (UniProt P08659)
# Experiment: Primary firefly luciferase (FLuc) qHTS assay for identification of artifact compounds. (AID 1845220); further: nearly all actives have a fitted effect of over 60% in size
# Settings: purified firefly luciferase, luminescence, 5 min; series mostly up to 54.1 µM; activity change, negative = inhibition: at the top concentration
# Method in brief: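 Compounds sat 15 min at room temperature with 10 uM luciferin and 10 uM ATP (pH 7.6 Tris acetate). Firefly luciferase (10 nM final) was then added, and luminescence was read 5 min later. Data normalized to no-enzyme and DMSO controls were Hill-fitted.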
Structure (SMILES),"activity change, negative = inhibition",outcome
O=c1[nH]c2ccccc2n1C1CCN(CCCC(c2ccc(F)cc2)c2ccc(F)cc2)CC1,4.83%,–
CC(O)(CS(=O)(=O)c1ccc(F)cc1)C(=O)Nc1ccc(C#N)c(C(F)(F)F)c1 (stereo not given),–,inactive
C[C@@H]1O[C@@H](O[C@H]2C[C@@H](O)[C@]3(CO)[C@H]4[C@H](O)C[C@]5(C)[C@@H](C6=CC(=O)OC6)CC[C@]5(O)[C@@H]4CC[C@]3(O)C2)[C@H](O)[C@H](O)[C@H]1O,-3.34% [at 25.7 µM],–
